VDR inh – blocks the human vitamin D receptor; P11473; AID 504847; VDR-SRC2-3 peptide fluorescence polarization, 2 h; 400,000 compounds, 0.93% hits; Potency, µM, actives largely listed as inhibitors
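VDR–SRC2-3 interaction, FP format. Cmpds 23 nl via pintool, brief spin, 2 h ambient incubation.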
PLK1 PBD inh – inhibitors of human PLK1 polo-box domain binding; Plk1 PBD binding of FITC phosphopeptide, fluorescence polarization; Potency, µM, most hits filed as inhibitors; 360,000 compounds, 2.8% hits; AID 720504; also: series mostly up to about 57 µM; nearly all actives have a fitted effect of over 65% in size
TDP1 cell noCPT – qHTS for Inhibitors of human tyrosyl-DNA phosphodiesterase 1 (TDP1): qHTS in cells in absence of CPT | DT40 Tdp1-/- hTDP1 cells, no CPT, ATP luminescence, 48 h | Potency, µM (highest dose often 46.2 µM), hits mostly inhibitors | 420,000 compounds, 15% hits | AID 686978, 2013; also: nearly all actives have a fitted effect of over 55% in size
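Growth of hTDP1-complemented DT40 Tdp1-knockout cells is measured by ATP luminescence after at least 48 hr compound exposure at 37 °C, with DMSO substituting for the 20 nM CPT used in the parallel screen.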
DT40 TDP1 CPT – DT40-hTDP1 cell growth loss with CPT. chicken DT40 Tdp1-/-;hTDP1 cells + 20 nM CPT, ATP luminescence, 48 h. Potency, µM (titrated, usually from 46.2 µM), usual class: inhibitors. 420,000 compounds, 12% hits; also: nearly all actives have a fitted effect of over 55% in size
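Cell growth measured by CellTiter-Glo luminescence after a minimum 48 h, 37 C compound exposure with 20 nM CPT in Tdp1-knockout DT40 cells stably expressing hTDP1, seeded 400/well; qHTS titration format.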
KAT2A inh – inhibitors of human GCN5L2 histone acetyltransferase | GCN5L2 HAT assay, ThioGlo1 CoA-SH fluorescence | Potency, µM (series often up to 58.9 µM), actives largely listed as inhibitors | 390,000 compounds, 0.21% hits
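ThioGlo1-coupled HAT assay: 20nM GCN5L2, 70uM acetyl-CoA, 75uM H3(1-25) peptide, pH 7.5. Fluorescence read at 340/540nm at start and after 20 min at room temperature.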
TDP1 block – blocks human tyrosyl-DNA phosphodiesterase 1. Q9NUW8. AID 485290. Potency, µM (top dose mostly 130 µM), usual class: inhibitors. 350,000 compounds, 0.28% hits. recombinant TDP1, AlphaScreen DNA substrate cleavage; also: nearly all actives have a fitted effect of over 40% in size
Target sequence (Q9NUW8 whole entry, looked up): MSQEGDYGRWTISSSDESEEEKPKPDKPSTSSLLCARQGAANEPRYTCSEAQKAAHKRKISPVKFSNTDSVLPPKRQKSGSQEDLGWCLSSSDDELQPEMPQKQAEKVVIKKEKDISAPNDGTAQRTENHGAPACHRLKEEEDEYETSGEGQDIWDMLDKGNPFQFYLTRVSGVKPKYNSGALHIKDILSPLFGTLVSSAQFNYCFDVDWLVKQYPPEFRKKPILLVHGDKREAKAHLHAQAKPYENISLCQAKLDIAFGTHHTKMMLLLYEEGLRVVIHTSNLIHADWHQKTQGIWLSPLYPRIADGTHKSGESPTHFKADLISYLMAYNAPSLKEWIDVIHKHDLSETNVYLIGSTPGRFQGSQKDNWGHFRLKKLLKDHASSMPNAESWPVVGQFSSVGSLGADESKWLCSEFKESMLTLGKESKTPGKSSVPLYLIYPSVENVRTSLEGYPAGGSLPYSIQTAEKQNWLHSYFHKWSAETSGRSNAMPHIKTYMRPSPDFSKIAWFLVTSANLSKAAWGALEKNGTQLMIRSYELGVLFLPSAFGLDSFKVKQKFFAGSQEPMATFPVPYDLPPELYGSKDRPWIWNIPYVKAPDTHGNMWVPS
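Signal: AlphaScreen proximity between streptavidin donor and anti-FITC acceptor beads on intact substrate. Reaction: Tdp1 1 nM, substrate 15 nM final, 5 min RT after 15 min compound preincubation.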
Each line names hits and unclear results; the compound was inactive in the other large screens. Compounds with a hit are over-represented: about 18% of the library has one in this group of screens. Calls follow the shape of the dose curve; as a rule, active = well fitted curve in the direction sought with a large enough effect; inconclusive = small, poorly fitted or top-dose-only effect, or another doubt; inactive = no such curve, though single readings can be large; an effect the other way counts as inactive or inconclusive.

CCn1cc(S(=O)(=O)c2ccc(C)cc2)c(=O)c2cc(F)c(N3CCCCCC3)cc21	TDP1 cell noCPT 18µM, DT40 TDP1 CPT 16µM (no result: PLK1 PBD inh)
Cc1ccc(-c2onc(C)c2C)cc1S(=O)(=O)NCc1ccco1	TDP1 cell noCPT inconclusive, DT40 TDP1 CPT 23µM (no result: PLK1 PBD inh)
Oc1ccc2ccccc2c1CN1CCN(c2ccccc2)CC1	none
CCOC(=O)C1(Cc2ccccc2C)CCCN(C(=O)c2ccnn2C)C1 (configuration not stated)	TDP1 cell noCPT inconclusive (no result: TDP1 block)
Cc1ccccc1-c1cc(C(=O)NCC2CC2)nn1CC1CC(c2cccc([N+](=O)[O-])c2)=NO1 (configuration not stated)	TDP1 cell noCPT 16µM, DT40 TDP1 CPT inconclusive
COC(=O)C1CCN(CC(=O)Nc2ccccc2Sc2ccccc2)CC1	TDP1 cell noCPT inconclusive
O=C(O)/C=C(/c1ccccc1)C(F)(F)F	none (no result: KAT2A inh, TDP1 block)
O=C(Cn1cccn1)N1CCOc2c(cc(-c3ncc(C(F)(F)F)cc3Cl)cc2OCC2CCCO2)C1 (configuration not stated)	none (no result: VDR inh, PLK1 PBD inh, KAT2A inh, TDP1 block)
CSc1nnc(-c2ccccc2SC)o1	PLK1 PBD inh 30µM
CC(NC(=O)COC(=O)COc1cccc2c1OC(C)(C)C2)c1ccccc1 (configuration not stated)	none
O=C(Nc1ncccc1O)c1ccc(S(=O)(=O)Nc2ccccc2)cc1	TDP1 cell noCPT 5.2µM, DT40 TDP1 CPT 5.2µM (no result: TDP1 block)
COc1ccccc1OCC(=O)Nc1cccc(S(=O)(=O)NC2=NCCCCC2)c1	none (no result: TDP1 block)
Cc1cc(C)cc(NC(=O)c2ccc(CNc3c(N4CCCC4)c(=O)c3=O)cc2)c1	none
CCOC(=O)N1CCN(Cc2ccc(O)c3ncccc23)CC1	VDR inh inconclusive, PLK1 PBD inh 27µM, TDP1 cell noCPT 0.65µM, DT40 TDP1 CPT 0.58µM, KAT2A inh inconclusive
CC(=O)O[C@@H]1C(=O)O[C@@H]2[C@H]1OC(=O)[C@@H]2OC(C)=O	none (no result: VDR inh, PLK1 PBD inh, KAT2A inh, TDP1 block)
Cc1ccc2nc(-c3ccc(N4CCOCC4)cc3)c(Nc3ccccc3C)n2c1	TDP1 cell noCPT 18µM, DT40 TDP1 CPT 16µM, KAT2A inh inconclusive (no result: PLK1 PBD inh)
O=C(NC1CC1)c1ccc(Cn2c(SCc3ccccc3F)nc3cccnc32)cc1	TDP1 cell noCPT 12µM, DT40 TDP1 CPT 21µM (no result: PLK1 PBD inh)
CC(C)C[C@H](NC(=O)c1nc[nH]c1C(=O)N[C@@H](CC(C)C)C(=O)OCc1ccccc1)C(=O)OCc1ccccc1	TDP1 cell noCPT 26µM, DT40 TDP1 CPT 23µM, KAT2A inh inconclusive (no result: TDP1 block)
OCC1OCOC2C(CO)OCOC12 (configuration not stated)	none (no result: KAT2A inh, TDP1 block)
O=C(O)c1ccccc1Nc1ccc(CCc2ccc(Cl)c(Cl)c2)cc1	VDR inh 35.5µM, KAT2A inh 11.2µM (no result: PLK1 PBD inh, TDP1 cell noCPT, DT40 TDP1 CPT)
Cc1nn(Cc2c(F)c(F)c(F)c(F)c2F)c(C)c1NC(=O)c1nn(C)cc1Br	DT40 TDP1 CPT inconclusive
CC(C)=C(NC(=O)c1ccccc1)C(=O)NC(Cc1ccccc1)C(=O)O (configuration not stated)	none
Cc1ccc(C)c2nc(Cl)c(C3NC(=O)c4ccccc4N3)cc12 (configuration not stated)	TDP1 cell noCPT 16µM, DT40 TDP1 CPT inconclusive
CCOc1ccc(CNC(=O)c2ccc3c(c2)nc2n3CCCCC2)cc1	none (no result: PLK1 PBD inh)
COC(=O)Cc1c(C)c2ccc(OC3CCCCC3=O)c(C)c2oc1=O (configuration not stated)	TDP1 cell noCPT 18µM, DT40 TDP1 CPT inconclusive (no result: TDP1 block)
Cc1cc(-n2c(C)nc3ccccc3c2=O)ccc1NC(=O)c1ccc(C)c([N+](=O)[O-])c1	TDP1 cell noCPT 5.2µM, DT40 TDP1 CPT 7.3µM (no result: PLK1 PBD inh)
O=C(NCc1ccccc1)c1[nH]c(C(F)(F)F)nc1-c1ccccc1	none (no result: VDR inh, KAT2A inh, TDP1 block)
CCC(Sc1ncc(S(=O)(=O)c2ccc(C)cc2)c(=O)[nH]1)C(=O)Nc1cc(C)ccc1C (configuration not stated)	none (no result: PLK1 PBD inh, TDP1 cell noCPT, DT40 TDP1 CPT)
Cc1ccc(C2=N/C(=C\N3CCCCC3)C(=O)O2)cc1	none
CC(NC(=O)CCc1nc2cc(S(=O)(=O)N3CCOCC3)ccc2n1C)c1ccc(S(N)(=O)=O)cc1 (configuration not stated)	none
Cn1cnc(C(=O)N2CCc3ccccc3C2)c1C(=O)N1CCc2ccccc2C1	PLK1 PBD inh 21.2µM, TDP1 cell noCPT inconclusive, DT40 TDP1 CPT inconclusive, KAT2A inh inconclusive (no result: TDP1 block)
COc1cc(OC)cc(-c2noc([C@@H]3O[C@H](CO)[C@@H](O)[C@H]3O)n2)c1	TDP1 cell noCPT inconclusive, DT40 TDP1 CPT inconclusive (no result: VDR inh, KAT2A inh, TDP1 block)
